# In PubChem BioAssay AID1259339 (Broad Institute, 2017):
# Unmarked numbers belong to inactive results. Activity calls are given as the source filed them.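 Rule for the calls: active = fitted AC50 no higher than ten times the top tested dose (cut at about 90 µM in these data); inconclusive = flat curve with 30 to 70% signal loss, or bad fit; inactive = AC50 beyond ten times the top dose.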
# Assay: AlphaLISA signal interference compounds, dose response, artefact control, biochemical, TruHit kit (AID 1259339)
# Details: TruHit alphaLISA kit signal interference counterscreen; series mostly up to 80 µM
row,Structure (SMILES),AC50
1,O=C(O)C1Oc2cc3ccccc3cc2O1,30.2 µM (active)
2,Cc1nc(C)c(C(=O)Nc2ncc([N+](=O)[O-])s2)o1,40.7 µM (active)
3,CCOc1ccccc1NC(=O)N1CCCC(c2nccn2CCOC)C1 (stereo unspecified),inactive
4,O=C(CN1CCOC1=O)N1CCC2(CCC(=O)N(CCCn3ccnc3)C2)CC1,inactive
5,O=C1CC2(CCN(C(=O)Nc3ccccc3)CC2)CN1Cc1ccc(Cl)cc1,inactive
6,Cn1ncc2c(NNC(=O)c3cc(O)cc(O)c3)ncnc21,inactive
7,COc1c(C(=O)O)csc1Br,0.373 µM (active)
8,Nc1ccc(-c2cccc(CN3CCCC3)c2)cc1,inactive
9,CC(=O)c1sc2nc(-c3ccco3)ccc2c1N,43.6 µM (active)
10,CC(C)C(CC(=O)NCc1ccco1)c1ccco1 (stereo unspecified),66.5 µM (active)
11,O=c1/c(=C/c2ccco2)sc2nc3ccccc3n12,> 160 µM
12,NC(=O)C1(N2CCCCC2)CCN(c2ccc(NC(=O)c3ccccc3F)cc2C(=O)O)CC1,inactive
13,CC(C(=O)N1CCCC1)N1CCN(c2ccccc2O)CC1 (stereo unspecified),inactive
14,O=C(Nc1nccs1)c1cc(-c2ccco2)nc2ccccc12,29 µM (active)
15,CCCN1CCCn2nc(CNC(=O)[C@@H](N)Cc3ccc(O)cc3)cc2C1,inactive
16,O=S(=O)(c1ccc2nc(-c3ccco3)c(-c3ccco3)nc2c1)N1CCOCC1,26.8 µM (active)
17,Cc1cnc(C)c(N2CCN(C(=O)[C@H]3CC[C@@H](N)C3)CC2)n1,inactive
18,O=S(=O)(Nc1nc2ccc(S(=O)(=O)N3CCCCC3)cc2s1)c1ccccc1,76.8 µM (active)

row,Structure (SMILES),AC50
1,NC(=O)C1(N2CCCCC2)CCN(c2ncc(NC(=O)c3ccccc3)cc2C(=O)O)CC1,inactive
2,CCCN1CCCn2nc(CNC(=O)[C@H]3CC[C@@H](N)C3)cc2C1,inactive
3,NC(=O)c1ccc(CN2C(=O)C3(CCNCC3)Nc3ccccc32)cc1,inactive
4,CCOC(=O)C1CCN(C(=O)CN(Cc2ccccc2)S(C)(=O)=O)CC1,inactive
5,Cc1ccc2cc(CN(Cc3ccco3)S(C)(=O)=O)c(=O)[nH]c2c1,inactive
6,COCC(=O)N1CCCC2(CCN(CCN3CCCC3)C2=O)C1 (stereo unspecified),inactive
7,CCc1nc(OCc2ccco2)c2sc3nc4c(cc3c2n1)COC(C)(C)C4,inactive
8,NC(=O)C1(N2CCCCC2)CCN(c2ncc(NC(=O)c3ccccc3F)cc2C(=O)O)CC1,inactive
9,O=C(Nc1nc(-c2ccco2)c(-c2ccco2)s1)C1CCC1,4.55 µM (active)
10,COCCC(=O)N1CCCC2(CCN(CCN3CCCC3)C2=O)C1 (stereo unspecified),inactive
11,O=C1C=C(c2ccccc2)Nc2ccccc2N1,inactive
12,Cc1cccc2nc(CSCc3ccco3)cn12,74.7 µM (active)
13,COc1ccc(NC(=O)c2nc(Nc3ccccc3)c3ccccc3n2)cc1,inactive
14,O=C(CCN1CCOCC1)c1ccc2c(c1)OCCO2,inactive
15,O=C(Nc1nc(-c2ccco2)c(-c2ccco2)s1)c1ccc(F)cc1F,4.41 µM (active)
16,O=C(Nc1ccc(OCC(=O)N2CCOCC2)cc1)c1cncc(Br)c1,inactive
17,CCc1ccc(Nc2nc(C(=O)NCc3ccc(N(C)C)cc3)nc3ccccc23)cc1,inactive
18,c1ccc(-c2nc(-c3ccco3)n3ccccc23)cc1,27.2 µM (active)
